Potency data for 40 compounds are collected here from PubChem BioAssay (Tox21).

Records with an inconclusive call do not appear. Where a call stands in place of a potency, no number is given. Active and inactive are the calls of the source. Calls come from the whole dose curve; as a rule, active = well fitted cell-killing curve with a large enough effect in the repeat runs; inconclusive = weak or mixed curves, or effect the other way; inactive = flat fitted curve, though single readings scatter.
Potency is the fitted concentration of half-maximal effect.

A short description of this experiment: qHTS RealTime-Glo MT Cell Viability Assay in HEK293 cells - 0 hour (AID 1224880). Note: nearly all actives have a fitted effect of over 45% in size. Particulars: RealTime-Glo luminescence; series mostly up to 76.8 µM. The text has this:
U.S. Tox21 Program National Center for Advancing Translational Sciences [NCATS] NIH Chemical Genomics Center [NCGC] U.S. Environmental Protection Agency [EPA] National Institutes of Environmental Health Sciences [NIEHS] National Toxicology Program [NTP] U.S. Food and Drug Administration [FDA] Tox21 Assay Overview: Measure of cell viability is critical in the cell-base assay. Analysis of cell viability is necessary for the characterization of cell responses to cytotoxic drugs and environmental stress. A RealTime-Glo MT Cell Viability Assay to monitor cell viability in real time of continues cell culture during 40 hours of compound treatment was used to screen Tox21 10K library compounds in Hek293 cells. The RealTime-Glo MT Cell Viability Assay is a nonlytic, homogeneous, bioluminescent method to measure cell viability in real time using a simple, plate-based method. The assay involves adding NanoLuc luciferase and a cell-permeant prosubstrate to cells in culture. Viable cells reduce the proprietary prosubstrate to generate a substrate for NanoLuc luciferase. This substrate diffuses from cells into the surrounding culture medium, where it is rapidly used by the NanoLuc Enzyme to produce a luminescent signal. The signal correlates with the number of viable cells, making the assay well suited for cytotoxicity studies.
Tox21 Assay Protocol Summary: The mixture of Hek293 cell suspension and reagents were dispensed at 600cells/6 ul/well in 1536-well tissue culture treated black solid bottom plates using a Multidrop dispenser. After the assay plates were incubated at a 37 C/5% CO2 incubator for 5 hours, 23 nL of compounds dissolved in DMSO, positive and negative controls was transferred to the assay plate by a pintool work station. The plates were incubated at 37 C for 40 hours. The luminescence intensity were measured at 0h, 8h, 16h, 24h, 32h and 40h time points using ViewLux plate reader during compound treatment.
For the compound `CCCCCCCCCCOC(=O)c1ccccc1C(=O)OCCCCCCCCCC`, the Potency result was “inactive”. For `CCCCC(CC)COP(=O)(Oc1ccccc1)Oc1ccccc1` (stereo not given) the value was “inactive”; for `COc1ccc(-c2ccccc2)cc1NNC(=O)OC(C)C`, “inactive”; for `CN(N=O)c1ccc([N+](=O)[O-])cc1`, “inactive”.

Turning to `C[C@]12CC[C@H]3[C@@H](CCC4=CC(=O)CC[C@@H]43)[C@@H]1CC[C@@H]2OC(=O)CCC1CCCCC1`, the Potency entry is “inactive”. For `CCC(Br)(CC)C(=O)NC(N)=O` the value was “inactive”; for `C=CCOC(C)=O`, “inactive”; for `ClCCCCBr`, “inactive”. For `Clc1cc(C(Cl)(Cl)Cl)cnc1Cl` the value was “inactive”; for `CCCN(CCCl)c1c([N+](=O)[O-])cc(C(F)(F)F)cc1[N+](=O)[O-]`, “inactive”.

With `O=Cc1ccc(Cl)cc1Cl`, the Potency result is “inactive”.

For the compound `O=C1C(Cl)C(CCl)CN1c1cccc(C(F)(F)F)c1` (stereo not given), the Potency entry is “inactive”. For the compound `[CH3][Sn]([CH3])([Cl])[Cl]`, the Potency result is “inactive”. For `CO/N=C(/C(=O)OC)c1ccccc1COc1ccccc1C` the value was “inactive”; for `CC(C)O.CC(C)O.OCCN(CCO)CCO.OCCN(CCO)CCO.[Ti]`, “inactive”; for `CNP(=O)(OC)Oc1ccc(C(C)(C)C)cc1Cl` (stereo not given), “inactive”. As to `O=C(CBr)c1ccccc1`, the Potency entry was “inactive”.

On to `O=S1(=O)OC(c2cc(Br)c(O)c(Br)c2)(c2cc(Br)c(O)c(Br)c2)c2ccccc21`, for which the Potency is 10 µM (active). For `CC/C(=N\OC/C=C/Cl)C1=C(O)CC(C2CCOCC2)CC1=O` (stereo not given) the value was “inactive”; for `O=C(O)C(F)(F)C(F)(F)C(F)(F)C(F)(F)C(F)(F)C(F)(F)C(F)(F)C(F)(F)C(F)(F)C(F)(F)F`, “inactive”; for `O=[N+]([O-])c1ccccc1CCl`, “inactive”. For `ClP(Cl)(Cl)(Cl)Cl` the value was “inactive”; for `CC(=O)CCC(C)=O`, “inactive”. For `O=C(CCl)c1ccc(Cl)cc1Cl` the value was “inactive”.

For `Cc1ccc2ccccc2c1`, the Potency entry was “inactive”. Consider `BrCC(Br)C1CCC(Br)C(Br)C1` (stereo not given), for which the Potency entry was “inactive”.

With `O=[N+]([O-])C(Br)(CO)CO`, the Potency result was “inactive”. Turning to `CS/C(C)=N/OC(=O)N(C)SN(C)C(=O)O/N=C(\C)SC`, the Potency entry was “inactive”. For `[O-][Cl+]O` the value was “inactive”; for `Cn1cc[n+](C)c1` (tested in a mixture with another compound), “inactive”; for `NC(=O)C(Cl)(Cl)Cl`, “inactive”. For the compound `CCOP(=S)(OCC)Oc1cc(Cl)c(Br)cc1Cl`, the Potency entry is “inactive”. For `CC(C)N(C(=O)COc1nnc(C(F)(F)F)s1)c1ccc(F)cc1`, the Potency entry is “inactive”. As for `ClCc1ccccc1`, the Potency result was “inactive”.

As to `Nc1nc(=S)[nH][nH]1`, the Potency entry was “inactive”. For `O=[N+]([O-])c1ccc(F)c([N+](=O)[O-])c1` the value was “inactive”; for `NS(=O)(=O)C(F)(F)C(F)(F)C(F)(F)C(F)(F)C(F)(F)C(F)(F)C(F)(F)C(F)(F)F`, “inactive”; for `CCOP(O)OCC`, “inactive”. For `Clc1cccc2ccccc12` the value was “inactive”; for `C=CCC1([C@H](C)CCC)C(=O)NC(=O)NC1=O`, “inactive”.
